Some of the results follow. Calls of active or inactive are those of the source.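 The calls were made as follows: active = IC50 at or below 10 µM; inactive = IC50 above 10 µM.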
test: 535nm fluorescence optical interference, dose response, artefact control for HGIII-sPLA2 inhibitor project, biochemical, QFRET (AID 743455); conditions: BODIPY FL product fluorescence interference, cell-free

IC50, inactive:
Cn1cc(Cl)c(C(=O)NNC(=S)Nc2cccc(Cl)c2)n1 > 122 µM
CC(C)CC(=O)NC(=S)NNC(=O)c1cccc([N+](=O)[O-])c1 > 122 µM
O=C(N/N=C/c1cc(Cl)cc([N+](=O)[O-])c1O)C(O)(c1ccccc1)c1ccccc1 > 122 µM
Cc1ccc2sc(NNC(=O)c3ccc4c(c3)OCCO4)nc2c1C > 122 µM
O=C(NNC(=S)Nc1ccc(Br)cc1Cl)c1ccco1 > 122 µM
O=C(NNC(=S)NC1CCCCC1)c1ccccc1Cl > 122 µM
COc1ccc(C(=O)NC(=S)NNC(=O)c2c(-c3ccccc3)noc2C)cc1 > 122 µM
COc1ccc(Cl)cc1C(=O)NNC(=S)NC1CCCC1 > 122 µM
COc1ccc2c(c1)c(=Cc1ccc(N(C)C)cc1)c1cc(-c3ccccc3)[n+](C)n12 > 122 µM
O=C(NNC(=S)Nc1ccc(F)cc1)[C@H]1C[C@@H]1c1ccccc1 > 122 µM
C/C(=N\NC(=S)Nc1ccc(C)cc1)c1cc2ccccc2o1 > 122 µM
Cc1cccc(-n2cnc(C(=O)NNC(=S)Nc3ccccc3)c2)n1 > 122 µM
O=C1C(=O)N(Cc2ccc(-c3ccsc3)cc2)c2ccc(OC(F)(F)F)cc21 > 122 µM
